Results reported in the supplement of paper PMC7156485.
“And” between values parts separate entries of the source, which are not always exact repeats. Equal entries are not always repeated.
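Also: TDF is a line of transformed human dermal fibroblasts of mesenchymal origin.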

These molecules were tested on TDF (assay: H1.0 immunofluorescence intensity relative to DMSO (% of DMSO); higher = stronger H1.0 induction, active = 120 or more). Conditions: concentration: 10 µM; 24 h.
Outline: (§1)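 Cells were seeded at 800 per well in 384-well plates with RPMI containing 10% FBS; both HCC1569 and TDF lines were used. Compounds were added at 10 µM for 24 h at 37 °C, in triplicate, before fixation in 3.7% formaldehyde and staining with a rabbit anti-H1.0 antibody, an AlexaFluor 647 secondary and DAPI. H1.0 nuclear intensity or cell number is reported as percent of the plate control using the median of replicates, and HCC1569 values were smoothed for positional effects.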
For `CNC(=O)c1cc2c(cn1)[nH]c1ccccc12` [N-Methyl-beta-carboline-3-carboxamide], the H1.0 immunofluorescence intensity was 87.9 (inactive).
In the case of `CC(C)N(CCC(=O)c1ccc2ccccc2c1)Cc1ccccc1.Cl`, the H1.0 immunofluorescence intensity is reported as 102 (inactive).
In the case of `O=C(Nc1ccc([N+](=O)[O-])cc1Cl)c1cc(Cl)ccc1O` [Niclosamide], the H1.0 immunofluorescence intensity is reported as 104 (inactive).
For `CC=C(C)C(=O)OC1CC(C)=CC(=O)C2(C)CCC(O)(C(C)C)C12` (stereo not drawn) [Lapidin], the H1.0 immunofluorescence intensity was 95.4 (inactive).
For `OCC1OC(OC2OC=CC3C(O)C4OC4(CO)C23)C(O)C(O)C1O` (stereo not drawn) [Catalpol], the H1.0 immunofluorescence intensity was 96.6 (inactive).
With `CC(N)(Cc1ccc(O)cc1)C(=O)O` [L-alpha-Methyl-p-tyrosine] the H1.0 immunofluorescence intensity was 92.6 (inactive).
In the case of `CCCCCCCCCCCCCCCC(O)C(CO)NC(=O)CCCCCCC` (stereo not drawn) [C8 Dihydroceramide], the H1.0 immunofluorescence intensity is reported as 97.1 (inactive).
In the case of `CCCN(CCc1ccccc1)C1CCc2c(O)cccc2C1` (stereo not drawn) [2-(N-Phenethyl-N-propyl)amino-5-hydroxytetralin], the H1.0 immunofluorescence intensity is reported as 89.4 (inactive).
For `O=C1NC(=O)c2c1c1c3ccccc3[nH]c1c1[nH]c3cc(Br)ccc3c21` [Cdk4 Inhibitor], the H1.0 immunofluorescence intensity was 91.2 (inactive).
`O=[N+]([O-])c1ccc(S(=O)(=O)NCc2ccccc2)c([N+](=O)[O-])c1` [N-Benzyl-2,4-dinitrobenzenesulfonamide] was tested, and the H1.0 immunofluorescence intensity was 117 (inactive).
`COc1ccc(-c2cc(=S)ss2)cc1` [Anethole-trithione] was tested, and the H1.0 immunofluorescence intensity was 96.7 (inactive).
In the case of `CCCCCCCCCCCCC(=O)N1CCCCC1CNC(=O)C(N)CCCCN.Cl.Cl` (stereo not drawn), the H1.0 immunofluorescence intensity is reported as 104 (inactive).
`COc1ccc(N2C(=O)CSC2c2cccc(Br)c2)c(OC)c1` (stereo not drawn) was tested, and the H1.0 immunofluorescence intensity was 156 (active).
`CCCCCC=CCC(O)C=CC=CC=CC(O)CCCC(=O)O` [5(S),12(S)-DIHETE all trans] was tested, and the H1.0 immunofluorescence intensity was 93.5 (inactive).
In the case of `COc1ccc(CC[C@H]2CCC[C@@H](CCc3ccc(OC)cc3)N2C[C@@H](O)CO)cc1.Cl`, the H1.0 immunofluorescence intensity is reported as 93.3 (inactive).
`O=c1c(O)c(-c2ccccc2)oc2cc(O)cc(O)c12` [Galangine] was tested, and the H1.0 immunofluorescence intensity was 101 (inactive).
`COc1cc2c(c(OC)c1OC)-c1ccc(OC)c(=O)cc1C(NC=O)CC2` (stereo not drawn) [N-Formyl-Deacetylcolchicine] was tested, and the H1.0 immunofluorescence intensity was 91.7 (inactive).
`Cl.Cl.Cl.NCCC1CCCC(CCN)N1` (stereo not drawn) [MDL 26,630 trihydrochloride] was tested, and the H1.0 immunofluorescence intensity was 93.7 (inactive).
In the case of `Cc1c[nH]c(C=C2C(=O)Nc3ccccc32)c1CCC(=O)O`, the H1.0 immunofluorescence intensity is reported as 95.4 (inactive).
For `COC(C(=O)C(O)C(C)O)C1Cc2cc3cc(OC4CC(OC5CC(O)C(O)C(C)O5)C(O)C(C)O4)c(C)c(O)c3c(O)c2C(=O)C1OC1CC(OC2CC(OC3CC(C)(O)C(O)C(C)O3)C(O)C(C)O2)C(O)C(C)O1` (stereo not drawn) [Plicamycin], the H1.0 immunofluorescence intensity was 103 (inactive).
`S=c1ccss1` [1,2-Dithiole-3-thione] was tested, and the H1.0 immunofluorescence intensity was 89.6 (inactive).
For `CCOC(=O)OC(C)OC1=C(C(=O)Nc2ccccn2)N(C)S(=O)(=O)c2ccccc21` (stereo not drawn) [Ampiroxicam], the H1.0 immunofluorescence intensity was 99.6 (inactive).
For `COc1nccc(-c2c(-c3ccc(F)cc3)ncn2C2CCNCC2)n1`, the H1.0 immunofluorescence intensity was 84.3 (inactive).
With `O=C(Cc1ccc(Cl)c(Cl)c1)OCCN1CCCC1.O=C(O)C(=O)O` [AC 915 oxalate] the H1.0 immunofluorescence intensity was 92.1 (inactive).
`CCC(CO)Nc1nc(NCc2ccc(-c3ccccn3)cc2)c2ncn(C(C)C)c2n1` [CR8, (S)-Isomer] was tested, and the H1.0 immunofluorescence intensity was 124 (active).
`O=C(Nc1ccccc1)c1cc([N+](=O)[O-])ccc1Cl` was tested, and the H1.0 immunofluorescence intensity was 100 (inactive).
For `Cc1onc(-c2ccccc2)c1C(=O)NC1C(=O)N2C1SC(C)(C)C2C(=O)[O-]` (stereo not drawn) [Oxacillin], the H1.0 immunofluorescence intensity was 91.4 (inactive).
With `COc1ccc(-c2cc(=O)c3c(O)cc(O)cc3o2)cc1O` [Diosmetine] the H1.0 immunofluorescence intensity was 99.2 (inactive).

The molecules below were run on HCC1569 (assay: H1.0 immunofluorescence intensity relative to DMSO (% of DMSO); higher = stronger H1.0 induction, active = 140 or more). Conditions: concentration: 10 µM; 24 h.
Outline: as §1
In the case of `Cc1ccc(S(=O)(=O)C=CC#N)cc1`, the H1.0 immunofluorescence intensity is reported as 191 (active) and 104 (inactive).
For `Cc1c(O)cc2c(c1C)OC(C)(CCCC(C)CCCC(C)CCCC(C)C)CC2` [D-γ-Tocopherol], the H1.0 immunofluorescence intensity was 102 (inactive).
With `CC(C)(C)NCC(O)COc1nsnc1N1CCOCC1.O=C(O)C=CC(=O)O` [(S)-Timolol maleate] the H1.0 immunofluorescence intensity was 97.9 (inactive).
In the case of `O=NN(CCCl)C(=O)NC1CCCCC1` [Lomustine], the H1.0 immunofluorescence intensity is reported as 99.7 (inactive).
In the case of `OCC1OC(n2cnc3c(NC4CCCC4)ncnc32)C(O)C1O` (stereo not drawn) [N6-Cyclopentyladenosine], the H1.0 immunofluorescence intensity is reported as 97.7 (inactive).
`CC(=O)OCC(=O)C1(O)CCC2C3CCC4=CC(=O)CCC4(C)C3C(O)CC21C` (stereo not drawn) [Hydrocortisone 21-acetate] was tested, and the H1.0 immunofluorescence intensity was 109 (inactive).
In the case of `COc1cc2ncnc(N3CCN(C(=O)Nc4ccc(Oc5ccccc5)cc4)CC3)c2cc1OC` [PDGF Receptor Tyrosine Kinase Inhibitor III], the H1.0 immunofluorescence intensity is reported as 215 (active).
`CCOC(=O)C(C)(C)Oc1ccc(Cl)cc1` [Clofibrate] was tested, and the H1.0 immunofluorescence intensity was 94.7 (inactive).
In the case of `CN(C)C(=O)N=NC(=O)N(C)C` [N,N,N',N'-Tetramethylazodicarboxamide], the H1.0 immunofluorescence intensity is reported as 99.2 (inactive).
With `Cc1nc(-c2ccccc2)c(-c2ccncc2)o1` the H1.0 immunofluorescence intensity was 103 (inactive).
For `CN1CCC(=C2c3ccccc3C=Cc3ccccc32)CC1.Cl` [Cyproheptadine hydrochloride], the H1.0 immunofluorescence intensity was 120 (inactive).
`Cc1cncc2cccc(S(=O)(=O)N3CCCN(C(=O)CN)CC3C)c12.Cl.Cl.O` (stereo not drawn) [Rho Kinase Inhibitor IV] was tested, and the H1.0 immunofluorescence intensity was 131 (inactive).
In the case of `CNC(=O)c1cc2c(cn1)[nH]c1ccccc12` [N-Methyl-beta-carboline-3-carboxamide], the H1.0 immunofluorescence intensity is reported as 85.2 (inactive).
For `CC(C)N(CCC(=O)c1ccc2ccccc2c1)Cc1ccccc1.Cl`, the H1.0 immunofluorescence intensity was 119 (inactive).
In the case of `O=C(Nc1ccc([N+](=O)[O-])cc1Cl)c1cc(Cl)ccc1O` [Niclosamide], the H1.0 immunofluorescence intensity is reported as 120 (inactive).
For `CC=C(C)C(=O)OC1CC(C)=CC(=O)C2(C)CCC(O)(C(C)C)C12` (stereo not drawn) [Lapidin], the H1.0 immunofluorescence intensity was 93.9 (inactive).
In the case of `OCC1OC(OC2OC=CC3C(O)C4OC4(CO)C23)C(O)C(O)C1O` (stereo not drawn) [Catalpol], the H1.0 immunofluorescence intensity is reported as 89.4 (inactive).
With `CC(N)(Cc1ccc(O)cc1)C(=O)O` [L-alpha-Methyl-p-tyrosine] the H1.0 immunofluorescence intensity was 90.6 (inactive).
`CCCCCCCCCCCCCCCC(O)C(CO)NC(=O)CCCCCCC` (stereo not drawn) [C8 Dihydroceramide] was tested, and the H1.0 immunofluorescence intensity was 108 (inactive).
`CCCN(CCc1ccccc1)C1CCc2c(O)cccc2C1` (stereo not drawn) [2-(N-Phenethyl-N-propyl)amino-5-hydroxytetralin] was tested, and the H1.0 immunofluorescence intensity was 106 (inactive).
With `O=C1NC(=O)c2c1c1c3ccccc3[nH]c1c1[nH]c3cc(Br)ccc3c21` [Cdk4 Inhibitor] the H1.0 immunofluorescence intensity was 208 (active).
For `O=[N+]([O-])c1ccc(S(=O)(=O)NCc2ccccc2)c([N+](=O)[O-])c1` [N-Benzyl-2,4-dinitrobenzenesulfonamide], the H1.0 immunofluorescence intensity was 123 (inactive).
In the case of `COc1ccc(-c2cc(=S)ss2)cc1` [Anethole-trithione], the H1.0 immunofluorescence intensity is reported as 103 (inactive).
`CCCCCCCCCCCCC(=O)N1CCCCC1CNC(=O)C(N)CCCCN.Cl.Cl` (stereo not drawn) was tested, and the H1.0 immunofluorescence intensity was 100 (inactive).
In the case of `COc1ccc(N2C(=O)CSC2c2cccc(Br)c2)c(OC)c1` (stereo not drawn), the H1.0 immunofluorescence intensity is reported as 146 (active).
For `CCCCCC=CCC(O)C=CC=CC=CC(O)CCCC(=O)O` [5(S),12(S)-DIHETE all trans], the H1.0 immunofluorescence intensity was 95 (inactive).
In the case of `COc1ccc(CC[C@H]2CCC[C@@H](CCc3ccc(OC)cc3)N2C[C@@H](O)CO)cc1.Cl`, the H1.0 immunofluorescence intensity is reported as 92.7 (inactive).
For `O=c1c(O)c(-c2ccccc2)oc2cc(O)cc(O)c12` [Galangine], the H1.0 immunofluorescence intensity was 100 (inactive).
With `COc1cc2c(c(OC)c1OC)-c1ccc(OC)c(=O)cc1C(NC=O)CC2` (stereo not drawn) [N-Formyl-Deacetylcolchicine] the H1.0 immunofluorescence intensity was 81.9 (inactive).
In the case of `Cl.Cl.Cl.NCCC1CCCC(CCN)N1` (stereo not drawn) [MDL 26,630 trihydrochloride], the H1.0 immunofluorescence intensity is reported as 85.3 (inactive).
With `Cc1c[nH]c(C=C2C(=O)Nc3ccccc32)c1CCC(=O)O` the H1.0 immunofluorescence intensity was 103 (inactive).
In the case of `COC(C(=O)C(O)C(C)O)C1Cc2cc3cc(OC4CC(OC5CC(O)C(O)C(C)O5)C(O)C(C)O4)c(C)c(O)c3c(O)c2C(=O)C1OC1CC(OC2CC(OC3CC(C)(O)C(O)C(C)O3)C(O)C(C)O2)C(O)C(C)O1` (stereo not drawn) [Plicamycin], the H1.0 immunofluorescence intensity is reported as 126 (inactive).
For `S=c1ccss1` [1,2-Dithiole-3-thione], the H1.0 immunofluorescence intensity was 99.4 (inactive).
With `CCOC(=O)OC(C)OC1=C(C(=O)Nc2ccccn2)N(C)S(=O)(=O)c2ccccc21` (stereo not drawn) [Ampiroxicam] the H1.0 immunofluorescence intensity was 116 (inactive).
For `COc1nccc(-c2c(-c3ccc(F)cc3)ncn2C2CCNCC2)n1`, the H1.0 immunofluorescence intensity was 99.5 (inactive).
For `O=C(Cc1ccc(Cl)c(Cl)c1)OCCN1CCCC1.O=C(O)C(=O)O` [AC 915 oxalate], the H1.0 immunofluorescence intensity was 99 (inactive).
In the case of `CCC(CO)Nc1nc(NCc2ccc(-c3ccccn3)cc2)c2ncn(C(C)C)c2n1` [CR8, (S)-Isomer], the H1.0 immunofluorescence intensity is reported as 128 (inactive).
In the case of `O=C(Nc1ccccc1)c1cc([N+](=O)[O-])ccc1Cl`, the H1.0 immunofluorescence intensity is reported as 97.9 (inactive).
For `Cc1onc(-c2ccccc2)c1C(=O)NC1C(=O)N2C1SC(C)(C)C2C(=O)[O-]` (stereo not drawn) [Oxacillin], the H1.0 immunofluorescence intensity was 111 (inactive).
In the case of `COc1ccc(-c2cc(=O)c3c(O)cc(O)cc3o2)cc1O` [Diosmetine], the H1.0 immunofluorescence intensity is reported as 114 (inactive).
